Common to all, as to assay: NCI-60 one-dose screen, 48 h (100 = growth as untreated, 0 = no growth, -100 = all killed)
Holding throughout (conditions): 10 µM unless noted

The test system of test [1] is HCT-15 colon.
In test [2] the test system is HT29 colon.
The subject of test [3] is SNB-75 CNS.
Test [4] has as its system SNB-19 CNS.
Test [5] relates to U251 CNS.
Test [6] deals with PC-3 prostate.
The test system of test [7] is UACC-62 melanoma.
Test [8] deals with LOX IMVI melanoma.
The subject of test [9] is SK-MEL-28 melanoma.
Test [10] deals with SK-MEL-2 melanoma.
Test [11] deals with EKVX NSCLC.
In test [12] the test system is SN12C renal.
Test [13] has as its system UO-31 renal.
Test [14] has as its system TK-10 renal.
For test [15], the system named is ACHN renal.
In test [16] the test system is CAKI-1 renal.
Test [17] relates to A498 renal.
For test [18], the system named is CCRF-CEM leukemia.
In test [19] the test system is MOLT-4 leukemia.
The test system of test [20] is SK-MEL-5 melanoma.

Growth data for eight molecules are collected here from PubChem BioAssay (NCI).

This is part of a sample that, as a whole, favours compounds with a hit. Of some 83,000 tested, about 20% had one in any assay.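 Negative percent growth values reflect cell death: -40 means 40% of the cells present at the start died, and -100 means all died.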 Values without a mark were called inactive. The source made the active and inactive calls. How the source made its calls: active means growth percent below 10; inactive means the rest.

On to `COc1c(N2CC3CCCNC3C2)c(F)cc2c(=O)c(C(=O)N/N=C/c3ccc(N(C)C)cc3)cn(C3CC3)c12` (configuration not stated), for which the growth was 16.4% in test [1]; -12% (active) in test [2]; 100% in [3]; 78.3% in test [4]; 49% in test [5]; 60.4% in [6]. The growth in [7] was 100%; in test [8], -22.6% (active); in [9], 97.8%; in [10] it was 114%; in test [11] it was 86.2%; in test [12] it was 65.5%. Further, the growth is 59.1% in test [13]; 122% in test [14]; 46.8% in test [15]; 90.3% in test [16]; 113% in test [17]; 29.6% in test [18]. Further, the growth in [19] is 29.5%.

As to `CCO/C=N/C1=C(C#N)C(c2ccc(Cl)cc2)c2sc3c(C)cccc3c2O1` (configuration not stated), the growth was 12.5% in [1]; 4.77% (active) in [2]; -5.08% (active) in test [3]; 18.4% in test [4]; 20.7% in test [5]; 12% in [6]. For the same molecule, the growth in [20] was 30.7%; in test [7] it was 9.19% (active); in test [8] it was 22.1%; in [10], 42.6%; in test [11], 45.9%; in test [12], 26.2%. Moreover, the growth in test [13] was 30.3%; in test [14] it was 62.2%; in test [15], 31.8%; in test [16], 39.5%; in [17] it was -5.08% (active); in test [18], 16.2%. For the same molecule, the growth in test [19] is 18.8%.

Regarding `Cc1ccc(-n2c(/C=C3\C(=O)Nc4ccccc43)ccc2CO)cc1`, the growth is 31.2% in test [1]; 60.7% in test [2]; 41.5% in test [3]; 81% in test [4]; 77.8% in test [5]; 66.5% in test [6]. Also, the growth is 50.6% in test [7]; 62.5% in [8]; 70.9% in [9]; 81% in [10]; 79.8% in test [11]; 88.2% in test [12]. Besides, the growth in [13] is 65%; in test [14], 118%; in test [15], 76.5%; in test [16] it was 55.9%; in test [17] it was 47%; in test [18] it was 54.9%. For the same molecule, the growth in test [19] was 43.8%.

`O=C(CSc1nnc(-c2ccc(Cl)cc2)n1-c1ccccc1)Nc1cccc(Cl)c1`: the growth in test [1] was 79.5%; in test [2], 71.6%; in [3] it was 42.5%; in test [4], 80.2%; in [5], 50.2%; in test [6] it was 75.5%. Also, the growth in test [7] is 97.7%; in test [8], 7.5% (active); in test [9], 97.8%; in test [10] it was 101%; in test [11] it was 62.3%; in test [12], 25.4%. The growth in test [13] is 12.6%; in [14] it was 75.1%; in [15], 9.9% (active); in [16], 64.9%; in test [17], 95.9%; in test [18], 78.3%. Also, the growth in test [19] was 85.6%.

Take `COc1ccc([C@@H]2[C@@H](O)C(=O)N2c2cc(OC)c(OC)c(OC)c2)cc1F`: the growth in [1] was 7.95% (active); in test [2], -31.9% (active); in [3], 17.6%; in test [4], 24.7%; in [5] it was 12.2%; in test [6], 20.9%. For the same molecule, the growth in [7] was 33.4%; in test [8] it was -4.8% (active); in test [9], 68.6%; in test [10] it was -5.37% (active); in [11], 41.8%; in test [12], 28.7%. Moreover, the growth in test [13] was 30.1%; in test [14] it was 86.3%; in test [15], 28.4%; in test [16] it was 30.3%; in test [17], -29.5% (active); in test [18], 18.5%. Further, in test [19], the growth was 15.8%.

`NS(=O)(=O)c1ccc(Nc2nc(N/N=C/c3ccc(Cl)cc3)nc(Nc3ccccc3)n2)cc1`: the growth is 76.4% in test [1]; 34.2% in test [2]; 94.3% in test [3]; 81.8% in [4]; 54.6% in [5]; 51.7% in test [6]. Moreover, the growth in [7] is 74.9%; in test [8], 60.4%; in test [9], 75.3%; in [10], 81.7%; in test [11] it was 76.6%; in test [12] it was 81.6%. In addition, the growth in test [13] was 82.1%; in [14], 103%; in test [15] it was 90.1%; in [16], 62.1%; in test [17], 76.3%; in [18], 19.4%. Moreover, the growth in test [19] was 1.53% (active).

`COc1ccc(Cn2cc3c(c2-c2cc(OC)c(OC)c(OC)c2)CCc2c(CN4CCCC4)noc2-3)cc1`: the growth is 21.1% in [1]; 8.73% (active) in test [2]; -2.12% (active) in test [3]; 22% in test [4]; 22.4% in test [5]; 29% in [6]. Moreover, the growth in test [7] was 15.8%; in test [8], 34.6%; in test [9], 60.9%; in [10] it was 57.1%; in test [11] it was 38.1%; in test [12], 36.6%. The growth was 35.9% in test [13]; 69.6% in test [14]; 45.7% in [15]; 35.9% in test [16]; -1.61% (active) in test [17]; 16.3% in test [18]. Also, in test [19], the growth is 18.3%.

Consider `Cc1nc2ncc(-c3ccc4ncnc(NCc5ccccc5)c4c3)cc2[nH]1`, for which the growth in test [1] is 103%; in test [2] it was 82.8%; in [3], 13%; in test [4], 67.7%; in test [5], 75.4%; in [6], 40.8%. In addition, the growth is 64.3% in [7]; 41.3% in test [8]; 63.1% in test [9]; 74% in test [10]; 25.3% in test [11]; 32.3% in [12]. Besides, the growth in test [13] is 45.4%; in [14], 22.6%; in test [15] it was 64.9%; in test [16], 19.3%; in test [17], -18.2% (active); in [18], 68.5%. Further, in test [19], the growth is 45.2%.
